{"source": "the antibiotic and cytotoxicity screens of Wong et al. (2023)", "note": "About 1,500 (3.8%) of roughly 39,000 compounds were called active. This excerpt belongs to a sample that is enriched for actives."}
{"tested_on": "HSkMC (human skeletal muscle cells)", "assay": "cytotoxicity call (relative viability < 0.9)", "conditions": "10 µM"}
{"compound": "COCC(=O)N(C)C[C@@H]1Oc2cc(C#Cc3ccccc3)ccc2S(=O)(=O)N([C@H](C)CO)C[C@H]1C", "cytotoxicity call": "inactive"}
{"compound": "C=CCNC(=O)[C@H]1[C@@H]2C(=O)O[C@@H](c3ccccc3)[C@@H](c3ccccc3)N2[C@@H](c2ccccc2OCCO)[C@]12C(=O)Nc1ccc(C#CC3(O)CCCCCC3)cc12", "cytotoxicity call": "inactive"}
{"compound": "C[C@@H]1CCCCO[C@@H](CN(C)CC2CCCCC2)[C@@H](C)CN([C@@H](C)CO)C(=O)c2cc(NC(=O)Nc3cccc4ccccc34)ccc2O1", "cytotoxicity call": "active"}
{"compound": "COc1ccccc1C#Cc1ccc2c(c1)O[C@H](CN(C)Cc1ccncc1)[C@@H](C)CN([C@@H](C)CO)S2(=O)=O", "cytotoxicity call": "active"}
{"compound": "C[C@@H]1CN([C@H](C)CO)C(=O)c2cc(NC(=O)Nc3cccc4ccccc34)ccc2O[C@@H](C)CCCCO[C@H]1CN(C)Cc1ccccc1", "cytotoxicity call": "inactive"}
{"compound": "C[C@H](CO)N1C[C@H](C)[C@@H](CN(C)C(=O)CCN2CCCCC2)Oc2ncc(C#Cc3ccccn3)cc2C1=O", "cytotoxicity call": "inactive"}
{"compound": "C[C@H](CO)N1C[C@H](C)[C@@H](CN(C)C(=O)Cc2ccccn2)Oc2cc(-c3cccc(C(=O)N(C)C)c3)ccc2S1(=O)=O", "cytotoxicity call": "inactive"}
{"compound": "COc1ccc(S(=O)(=O)Nc2ccc3c(c2)C(=O)N([C@@H](C)CO)C[C@@H](C)[C@@H](CN(C)Cc2ccc(Cl)c(Cl)c2)OCCCC[C@@H](C)O3)cc1", "cytotoxicity call": "active"}
{"compound": "Cc1ccc(S(=O)(=O)Nc2ccc3c(c2)C(=O)N([C@H](C)CO)C[C@H](C)[C@H](CN(C)CC2CCCCC2)OCCCC[C@H](C)O3)cc1", "cytotoxicity call": "active"}
{"compound": "C[C@@H]1CN([C@H](C)CO)C(=O)c2cc(NC(=O)Nc3ccc(C(F)(F)F)cc3)ccc2O[C@@H]1CN(C)Cc1ccc2c(c1)OCO2", "cytotoxicity call": "inactive"}
{"compound": "Cc1ccc(S(=O)(=O)Nc2ccc3c(c2)CC(=O)N([C@@H](C)CO)C[C@H](C)[C@H](CN(C)Cc2ccc(-c4ccccc4)cc2)O3)cc1", "cytotoxicity call": "active"}
{"compound": "COC[C@H]1CNN1C(=O)Nc1c(C)noc1C", "cytotoxicity call": "inactive"}
{"compound": "CC(C)/C(=N/O)c1ccccc1", "cytotoxicity call": "inactive"}
{"compound": "COc1ccc2c3c(n(c2c1)C)[C@H](CO)N(C[C@]13CCN(CC1)C(=O)c1ccccc1F)C(=O)Nc1ccccc1F", "cytotoxicity call": "inactive"}
{"compound": "COc1ccc(S(=O)(=O)N(C)C[C@H]2Oc3ccc(NC(=O)Nc4cccc5ccccc45)cc3C(=O)N([C@H](C)CO)C[C@H]2C)cc1", "cytotoxicity call": "inactive"}
{"compound": "C[C@H]1CN([C@@H](C)CO)C(=O)Cc2cc(NC(=O)Nc3ccccc3)ccc2O[C@@H]1CN(C)Cc1ccc(Oc2ccccc2)cc1", "cytotoxicity call": "active"}
{"compound": "Cc1ccc(S(=O)(=O)Nc2ccc3c(c2)C(=O)N([C@H](C)CO)C[C@H](C)[C@@H](CN(C)Cc2ccc(C(F)(F)F)cc2)O3)cc1", "cytotoxicity call": "inactive"}
{"compound": "CCC(=O)Nc1nc2[nH]c(COC)cc(=O)n2n1", "cytotoxicity call": "inactive"}
{"compound": "Cc1ccc(S(=O)(=O)N(C)C[C@@H]2OCCCC[C@H](C)Oc3ccc(NC(=O)CCCCCC(=O)Nc4ccccc4N)cc3C(=O)N([C@H](C)CO)C[C@@H]2C)cc1", "cytotoxicity call": "inactive"}
{"compound": "COc1ccc(NC(=O)Nc2cccc3c2O[C@@H](CN(C)Cc2ccc(Oc4ccccc4)cc2)[C@@H](C)CN([C@@H](C)CO)C3=O)cc1", "cytotoxicity call": "inactive"}
{"compound": "Cc1[nH]c(=O)[nH]c(=O)c1S(=O)(=O)N1CCC[C@H](C(=O)NCCc2c[nH]c3ccc(F)cc23)C1", "cytotoxicity call": "inactive"}
{"compound": "CC(C)NC(=O)N(C)C[C@H]1Oc2ccc(NC(=O)C3CCCCC3)cc2C(=O)N([C@H](C)CO)C[C@@H]1C", "cytotoxicity call": "inactive"}
{"compound": "COc1ccccc1C#Cc1ccc2c(c1)O[C@@H](CN(C)Cc1cncnc1)[C@@H](C)CN([C@@H](C)CO)S2(=O)=O", "cytotoxicity call": "inactive"}
{"compound": "COc1ccc([Si](C)(C)[C@H]2[C@H](CC(=O)N(CCO)Cc3ccccc3)O[C@@]3(C(=O)N(C)c4c(Br)cc(C)cc43)[C@@H]2C)cc1", "cytotoxicity call": "inactive"}
{"compound": "C[C@H](CO)N1C[C@H](C)[C@@H](CN(C)Cc2ccc(Oc3ccccc3)cc2)Oc2ccc(NC(=O)Nc3ccc(F)cc3)cc2CC1=O", "cytotoxicity call": "inactive"}
{"compound": "C[C@@H]1CN([C@H](C)CO)S(=O)(=O)c2ccc(C#Cc3ccc(F)cc3)cc2O[C@H]1CN(C)C(=O)CN(C)C", "cytotoxicity call": "inactive"}
{"compound": "CC(=O)N1Cc2cc(C(=O)NCc3cc(F)cc(F)c3)nc(-c3cccc(C4=CCCC4)c3)c2[C@H]1CCO", "cytotoxicity call": "inactive"}
{"compound": "Cc1noc(C)c1S(=O)(=O)Nc1ccc2c(c1)C(=O)N([C@H](C)CO)C[C@@H](C)[C@@H](CN(C)C)OCCCC[C@H](C)O2", "cytotoxicity call": "inactive"}
{"compound": "COc1ccccc1CNC(=O)C[C@@H]1C[C@@H]2c3cc(NS(=O)(=O)c4ccc(F)cc4)ccc3O[C@@H]2[C@@H](CO)O1", "cytotoxicity call": "inactive"}
{"compound": "C[C@H](CO)N1C[C@H](C)[C@@H](CN(C)Cc2ccc(Oc3ccccc3)cc2)Oc2ccc(NC(=O)C3CCCCC3)cc2CC1=O", "cytotoxicity call": "inactive"}
{"compound": "CCCCCCO[C@H](C)c1c(c/2[nH]c1/C=C/1\\N=C(/C=C/3\\NC4=C(CC(=O)C4=C3C)C3=N/C(=C2)[C@@H](C)[C@@H]3CCC(=O)O)C(=C1C)CC)C", "cytotoxicity call": "active"}
{"compound": "C[C@@H]1CN([C@@H](C)CO)C(=O)c2cccc(NC(=O)Nc3ccccc3)c2O[C@H]1CN(C)Cc1ccc(C(F)(F)F)cc1", "cytotoxicity call": "inactive"}
{"compound": "COc1ccc(S(=O)(=O)N2C[C@@H](O)COC[C@@H]3O[C@@H](CC(=O)NCCCN4CCOCC4)CC[C@H]32)cc1", "cytotoxicity call": "inactive"}
{"compound": "C[C@H](CO)N1C[C@H](C)[C@@H](CN(C)Cc2ccc(Cl)c(Cl)c2)Oc2ccc(NC(=O)Cc3cn(C)c4ccccc34)cc2C1=O", "cytotoxicity call": "inactive"}
{"compound": "Cc1ccc(S(=O)(=O)Nc2ccc3c(c2)CC(=O)N([C@H](C)CO)C[C@H](C)[C@@H](CN(C)Cc2ccc(Oc4ccccc4)cc2)O3)cc1", "cytotoxicity call": "inactive"}
{"compound": "COc1ccc(S(=O)(=O)Nc2ccc3c(c2)C(=O)N([C@H](C)CO)C[C@H](C)[C@@H](CN(C)Cc2ccc(C(=O)O)cc2)OCCCC[C@H](C)O3)cc1", "cytotoxicity call": "inactive"}
